Laboratory results taken from PubChem BioAssay (Tox21).
Inconclusive results are not listed. A call without a number means that no potency is given here. Unmarked numbers belong to inactive results. The source made the active and inactive calls. The call rests on the fitted dose curve; in most records, active means well fitted activation curve with a large enough effect in the signal ratio in the repeat runs (not every such curve was filed as active); inconclusive means weak or mixed curves; inactive means flat fitted curve, though single readings scatter; the % refers to the signal ratio.
Potency means the concentration at half of the fitted maximal effect.

Test: qHTS assay to identify small molecule agonists of H2AX (AID 1224845)
Conditions: CHO-K1 phospho-H2AX Ser139 HTRF, 3 h; series mostly up to 154 µM; activation (H2AX phosphorylation): at the top concentration
Description: National Center for Advancing Translational Sciences [NCATS]
NIH Chemical Genomics Center [NCGC]
U.S. Environmental Protection Agency [EPA]
National Institutes of Environmental Health Sciences [NIEHS]
National Toxicology Program [NTP]
U.S. Food and Drug Administration [FDA]
HTRF phospho-H2AX (Ser139) assay (Cisbio Bioassays, US) enables the quantitative detection of the histone variant H2AX when phosphorylated on serine 139. When double-stranded DNA breaks, either by ionizing radiation or endogenous physiological processes, H2AX becomes phosphorylated at Ser139. This phospho-Ser139 serves as a sensitive biomarker for the detection of such breaks, localizing the site of DNA repair. So, HTRF phospho-H2AX Ser139 is a pertinent assay to study genome stability, the cell cycle, DNA repair, and it serves as a biomarker for cancer, and to understand aging. Wild type CHO-K1 cells were used to identify the inducers of Phospho-H2AX Ser 139 from the Tox21 10K compound collections.
Tox21 Assay Protocol Summary:
The CHO-K1 cells suspended in culture medium containing 10% FBS were dispensed at 1000 cells/ 3 ul/well in 1536-well white wall/solid bottom plates (Greiner Bio-One North America, NC) using a Multidrop Combi (Thermo Fisher Scientific Inc., Waltham, MA). After the assay plates were incubated at 37C overnight, 23 nl of compounds at 15 concentrations (from 5-48 columns) or positive control (from 1 to 4 columns) were transferred to the assay plates using a Pintool station (Wako, San Diego, CA) into each well resulting in a final DMSO concentration of 0.76%. After 3hr incubation at 37C, 1 uL/well Supplemented Lysis buffer (diluted 100 fold blocking reagent in lysis buffer) (HTRF Phospho-H2A.X (S139) Assay kit from Cisbio US Inc., Bedford, MA) was added using a Flying Reagent Dispenser (FRD) (Aurora Discovery, CA). After 10sec spin at 1000 rpm in a plate centrifuge, the assay plates were incubated at room temperature for 30 min. Then followed by the addition of 1 uL/well detection buffer (containing a mixture of two antibodies, one labeled with cryptate, Anti pH2AX (S139)-K and another labeled with d2, Anti H2AX-d2) using FRD. After incubation at room temperature for 24 hr, the time resolved fluorescence at excitation 320 nm and emissions at 665 nm and 620 nm was measured using an Envision plate reader (PerkinElmer, Waltham, MA).
For `NC(N)=S`, the Potency was “inactive”.
In the case of `CC(C=O)Cc1ccc(C(C)(C)C)cc1` (stereo not given), the “activation (H2AX phosphorylation)” value is reported as 7.97%.
For `CC(=O)OC(C)(C)C1CC=C(C)CC1` (stereo not given), the Potency was “inactive”.
With `CCOC(=O)CC(=O)OCC` the Potency was “inactive”.
With `O=C1C(N(CO)C(=O)NCO)N(CO)C(=O)N1CO` (stereo not given) the Potency was “inactive”.
For `Cc1ncc(CO)c(CO)c1O`, the Potency was “inactive”.
With `CC(=O)OC/C=C(\C)CCC=C(C)C` the Potency was “inactive”.
With `CCCCCC(C)=O` the “activation (H2AX phosphorylation)” value was 0.131%.
With `CCCCC(=O)O` the Potency was “inactive”.
In the case of `CCn1cc(C(=O)O)c(=O)c2cc3c(cc21)OCO3`, the Potency is reported as “inactive”.
For `NCCNCCNCCN`, the Potency was “inactive”.
In the case of `CCCOCC(C)O` (stereo not given), the Potency is reported as “inactive”.
For `CC1(C)C(=O)N(Cl)C(=O)N1Cl`, the Potency was “inactive”.
For `CCN(CC)CCNC(=O)c1ccc(N)cc1`, the Potency was “inactive”.
In the case of `COc1ccc2cc3[n+](cc2c1OC)CCc1cc2c(cc1-3)OCO2`, the “activation (H2AX phosphorylation)” value is reported as -2.96% [at 70.9 µM].
For `OCC(O)CS` (stereo not given), the Potency was “inactive”.
With `Cc1ccncc1` the Potency was “inactive”.
With `CCCCCCC(=O)O` the Potency was “inactive”.
For `CC1(C)[C@@H](O[C@H]2O[C@H](C(=O)O)[C@@H](O)[C@H](O)[C@H]2O[C@@H]2O[C@H](C(=O)O)[C@@H](O)[C@H](O)[C@H]2O)CC[C@]2(C)[C@H]3C(=O)C=C4[C@@H]5C[C@@](C)(C(=O)O)CC[C@]5(C)CC[C@@]4(C)[C@]3(C)CC[C@@H]12`, the Potency was “inactive”.
In the case of `CCCCCNCCCCC`, the Potency is reported as “inactive”.
In the case of `Oc1ccc(Cc2ccccc2O)cc1`, the “activation (H2AX phosphorylation)” value is reported as 4.7%.
In the case of `CC(=O)CC(=O)N(C)C`, the Potency is reported as “inactive”.
For `C=CC(C)(C)C`, the Potency was “inactive”.
With `N#CCC(=O)O` the Potency was “inactive”.
For `Cc1ccc(Cl)cc1`, the Potency was “inactive”.
For `c1cnc2c(c1)ccc1cccnc12`, the Potency was 6.35 µM (active).
In the case of `NC1CCCCC1N` (stereo not given), the Potency is reported as “inactive”.
In the case of `C=C1C[C@]23C[C@@]1(O)CC[C@H]2[C@@]12C=C[C@H](O)[C@@](C)(C(=O)O1)[C@H]2[C@@H]3C(=O)O`, the Potency is reported as “inactive”.
For `CC/C(C)=N/O`, the Potency was “inactive”.
With `CCCCCCCCC(=O)O` the Potency was “inactive”.
For `COc1cc(NC(=O)CC(C)=O)c(OC)cc1Cl`, the “activation (H2AX phosphorylation)” value was -1.53%.
For `Brc1ccc(Oc2ccc(Br)cc2)cc1`, the “activation (H2AX phosphorylation)” value was 0.0816%.
For `O=[N+]([O-])c1ccccc1C(F)(F)F`, the Potency was “inactive”.
With `CC(=O)c1nccs1` the Potency was “inactive”.
For `CCCCCCCC(=O)O`, the Potency was “inactive”.
In the case of `CN1Cc2c(N)cccc2C(c2ccccc2)C1` (stereo not given), the Potency is reported as “inactive”.
For `OCc1ccc(Cl)cc1Cl`, the Potency was “inactive”.
For `Cc1nnc(NS(=O)(=O)c2ccc(N)cc2)s1`, the Potency was “inactive”.
In the case of `C=C(CC(=O)O)C(=O)O`, the Potency is reported as “inactive”.
In the case of `OB(O)O`, the Potency is reported as “inactive”.
